Several values for one entry are separate records, joined by “and”; a condition that tells them apart may be missing. Identical values can stand only once. Records with an inconclusive call do not appear. More than one record can exist for a structure, and the calls need not agree. Activity calls are given as the source filed them. Unless noted, the call rests on the fitted dose curve; in most records, active means well fitted curve in the direction sought with a large enough effect in the repeat runs; inconclusive means weak or mixed curves; inactive means no such curve, though single readings can be large; an effect the other way counts as inactive or inconclusive.

Assay [1] in a line: qHTS assay to identify aromatase inhibitors - cell viability counter screen (AID 743084).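 Further: cells stimulated with testosterone during compound exposure; nearly all actives have a fitted effect of over 55% in size.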 Further: potency means the concentration at half of the fitted maximal effect. On the technique in general: Quantitative high-throughput screening tests each substance at several concentrations.
Assay [2] has as its target Aryl hydrocarbon receptor (Homo sapiens) (UniProt P35869). Briefly: qHTS assay to identify small molecule that activate the aryl hydrocarbon receptor (AhR) signaling pathway (AID 743085). Further: nearly all actives have a fitted effect of over 15% in size. Further: potency means the concentration at half of the fitted maximal effect.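 On activation: HG2L7.5c1 human HepG2 liver cells with stably integrated DRE-driven firefly reporter; series mostly up to about 70 µM.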 An outline of the steps:
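HepG2 cells (HG2L7.5c1) stably carrying a firefly luciferase reporter driven by 20 dioxin responsive elements were exposed to compound for 24 h at 37C after a 5 h settling period; luminescence rise (ONE-Glo) indicated activation.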

A short description of assay [3]: qHTS assay to identify small molecule antagonists of the peroxisome proliferator-activated receptor gamma (PPARg) signaling pathway - cell viability counter screen (AID 743194). Further: nearly all actives have a fitted effect of over 55% in size. Further: potency means the concentration at half of the fitted maximal effect. The note with it: Potency: co-treated with 50 nM rosiglitazone unless noted. The method, boiled down:
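PPARg-UAS-bla HEK293H cells were plated, rested 5 h at 37 C, then treated with compounds plus rosiglitazone (50 nM final) for 17 h at 37 C; viability was then read by CellTiter-Glo luminescence after 30 min at room temperature.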

Assay [4] can be described thus: qHTS assay for small molecule agonists of the antioxidant response element (ARE) signaling pathway (AID 743202; active means well fitted activation curve with a large enough effect in the signal ratio in the repeat runs, not every such curve was filed as active; the % refers to the signal ratio; further: potency means the concentration at half of the fitted maximal effect). An outline of the steps: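 Steps: seed ARE-bla HepG2 cells (2,000/well); incubate 5 h at 37 C; add compounds by pin tool; incubate 16 h at 37 C; add FRET substrate; read fluorescence after 2 h at RT.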
The nature of assay [5]: qHTS assay for small molecule agonists of the antioxidant response element (ARE) signaling pathway - cell viability counter screen (AID 743203; calls by dose curve; further: nearly all actives have a fitted effect of over 55% in size; further: potency means the concentration at half of the fitted maximal effect). The method, boiled down: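 Luminescence read-out (CellTiter-Glo, 30 min at room temperature) measured cell viability in the same wells as the ARE beta-lactamase reporter. HepG2 ARE-bla cells were treated with compounds for 16 hrs at 37C/5% CO2.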

Assay [6] is described as follows: qHTS assay for small molecule activators of the heat shock response signaling pathway - cell viability counter screen (AID 743209). Further: nearly all actives have a fitted effect of over 50% in size. Further: potency means the concentration at half of the fitted maximal effect. The method, boiled down: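 HSE-bla HeLa; 1500 cells/well; overnight 37 C, 5% CO2; compound 5 h 37 C; LiveBLAzer B/G substrate 2.5 h RT; CellTiter-Glo 30 min RT; luminescence.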
Assay [7] in a line: qHTS assay to identify small molecule that activate the aryl hydrocarbon receptor (AhR) signaling pathway - cell viability counter screen (AID 743086). Further: nearly all actives have a fitted effect of over 45% in size. Further: potency means the concentration at half of the fitted maximal effect. An outline of the steps:
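HepG2-AhR-luc (HG2L7.5c1) cells, 4000/well, were preincubated 5 h at 37C, exposed to compound in qHTS format for 24 hr at 37C, then given CellTiter-Fluor for 30 min; viability was read as fluorescence in the reporter wells.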

The target in assay [8] is Peroxisome proliferator-activated receptor gamma (Homo sapiens) (UniProt P37231). Description: qHTS assay to identify small molecule agonists of the peroxisome proliferator-activated receptor gamma (PPARg) signaling pathway (AID 743094; active means well fitted activation curve with a large enough effect in the signal ratio in the repeat runs, not every such curve was filed as active; the % refers to the signal ratio; further: potency means the concentration at half of the fitted maximal effect). An outline of the steps:
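HEK293H PPARg-bla cells, 5 h settle at 37C/5% CO2; compound (DMSO) 17 h, 37C; B/G FRET substrate 1 h RT; fluorescence intensity read-out. qHTS format.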

A short description of assay [9]: qHTS assay for small molecule activators of the heat shock response signaling pathway (AID 743210; active means well fitted activation curve with a large enough effect in the signal ratio in the repeat runs, with a control signal flat, not every such curve was filed as active; the % refers to the signal ratio;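 further: HeLa cells with beta-lactamase reporter driven by heat shock elements; series mostly up to about 63 µM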). An outline of the steps:
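Activation of heat shock element-controlled beta-lactamase expression is measured in HeLa cells by LiveBLAzer FRET fluorescence, with compound exposure lasting 5 h at 37 C and substrate loading 2.5 h at room temperature.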

Assay [10] addresses Peroxisome proliferator-activated receptor gamma (Homo sapiens) (UniProt P37231). Description: qHTS assay to identify small molecule antagonists of the peroxisome proliferator-activated receptor gamma (PPARg) signaling pathway (AID 743191; calls by dose curve; further: nearly all actives have a fitted effect of over 30% in size; further: potency means the concentration at half of the fitted maximal effect). An outline of the steps: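 GeneBLAzer PPARg UAS-bla HEK293H cells carrying a UAS-driven beta-lactamase reporter were plated at 3000 cells/well, preincubated 5 h at 37C, then given compound for 17 h at 37C; LiveBLAzer B/G FRET substrate was read after 1 h at room temperature.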

Sequence of Aryl hydrocarbon receptor (Homo sapiens) (P35869 whole entry, looked up): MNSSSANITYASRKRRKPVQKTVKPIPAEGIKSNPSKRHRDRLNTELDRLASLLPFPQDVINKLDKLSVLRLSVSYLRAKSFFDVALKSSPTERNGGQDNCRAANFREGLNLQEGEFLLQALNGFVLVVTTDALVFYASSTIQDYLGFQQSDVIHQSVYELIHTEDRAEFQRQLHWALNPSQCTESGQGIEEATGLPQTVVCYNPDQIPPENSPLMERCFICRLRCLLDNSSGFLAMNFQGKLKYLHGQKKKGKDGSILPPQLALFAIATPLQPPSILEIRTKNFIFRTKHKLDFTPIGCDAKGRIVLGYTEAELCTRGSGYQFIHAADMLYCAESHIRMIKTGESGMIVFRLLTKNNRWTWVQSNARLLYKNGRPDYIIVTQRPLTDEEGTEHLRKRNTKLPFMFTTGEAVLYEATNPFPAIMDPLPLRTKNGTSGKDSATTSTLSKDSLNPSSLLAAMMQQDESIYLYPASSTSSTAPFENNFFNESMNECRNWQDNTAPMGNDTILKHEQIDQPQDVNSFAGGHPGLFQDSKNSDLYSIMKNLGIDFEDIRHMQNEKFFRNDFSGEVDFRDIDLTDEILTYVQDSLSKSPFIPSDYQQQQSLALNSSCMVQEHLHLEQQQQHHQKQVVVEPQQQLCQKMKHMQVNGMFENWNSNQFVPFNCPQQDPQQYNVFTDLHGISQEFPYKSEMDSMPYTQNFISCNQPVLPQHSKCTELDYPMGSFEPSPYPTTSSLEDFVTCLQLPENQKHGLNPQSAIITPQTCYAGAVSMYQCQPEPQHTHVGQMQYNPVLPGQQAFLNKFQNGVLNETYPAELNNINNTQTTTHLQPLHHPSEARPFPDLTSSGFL
Sequence of Peroxisome proliferator-activated receptor gamma (Homo sapiens) (P37231 whole entry, looked up): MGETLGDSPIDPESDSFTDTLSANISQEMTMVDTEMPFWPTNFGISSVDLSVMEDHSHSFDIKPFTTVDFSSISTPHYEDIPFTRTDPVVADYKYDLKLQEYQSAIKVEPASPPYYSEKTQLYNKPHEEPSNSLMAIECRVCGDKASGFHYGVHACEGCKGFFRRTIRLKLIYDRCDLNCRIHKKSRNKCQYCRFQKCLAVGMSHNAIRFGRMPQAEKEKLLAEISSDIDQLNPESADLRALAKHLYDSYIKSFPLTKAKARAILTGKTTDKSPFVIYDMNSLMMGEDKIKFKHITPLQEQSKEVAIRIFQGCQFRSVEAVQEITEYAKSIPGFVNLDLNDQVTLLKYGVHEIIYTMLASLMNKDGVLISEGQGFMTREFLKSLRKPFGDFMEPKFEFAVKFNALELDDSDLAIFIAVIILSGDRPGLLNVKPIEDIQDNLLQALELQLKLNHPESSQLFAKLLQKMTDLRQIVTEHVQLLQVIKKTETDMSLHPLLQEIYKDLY

With `CN(C)c1ccc(N=Nc2ccccc2)cc1`, the Potency in assay [1] was 54.5 µM (active); in assay [2], 27.3 µM (active); in [4], 8.64 µM (active). In addition, the Potency result in assay [3], in assay [5] and in assay [6] was “inactive” throughout.

On to `CC(C)CC(C)(c1ccc(O)cc1)c1ccc(O)cc1`, for which the Potency in assay [1] is 61.3 µM (active); in assay [5] it was 54.5 µM (active); in assay [6] it was 55.1 µM (active). Also, the Potency entry in assay [2] was “inactive”.

`Oc1ccc(C2(c3ccc(O)cc3)CCCCC2)cc1`: the values for the Potency in assay [1] and in assay [3] were 25.9 µM (active) and 41.3 µM (active), respectively. Moreover, the Potency result in assay [2] was “inactive”.

In the case of `CC(C)C1CCC(Cc2ccc(Cl)cc2)C1(O)Cn1cncn1` (stereo not given), the Potency is 24.1 µM (active) in assay [1] and 15.2 µM (active) in assay [4]. The Potency result in [2] and in assay [6] was “inactive” each time.

For the compound `c1ccc(Nc2ccc3ccccc3c2)cc1`, the Potency in [1] is 54.2 µM (active); in assay [6], “inactive and 54.9 µM (active)”. Also, the Potency entry in [7], in assay [8], in [3], in [5] and in assay [9] was “inactive” throughout.

For the compound `CCCCN(CCCC)C(=S)[S-].CCCCN(CCCC)C(=S)[S-].[Zn+2]`, the Potency entry in assay [1], in assay [7] and in assay [6] was “inactive” in each case. For the same compound, the Potency result in assay [8] was “inactive and 30.9 µM (active)”; in assay [3], 5.49 µM (active); in [5], 19.3 µM (active).

`BrC(Br)C(Br)(Br)Br`: the Potency in [1] and in [5] was 54.8 µM (active) throughout. For the same compound, the Potency result in [7], in assay [8] and in [6] was “inactive” throughout.

As to `Clc1ccc(CO/N=C(\Cn2ccnc2)c2ccc(Cl)cc2Cl)c(Cl)c1`, the Potency result in assay [1], in [7] and in assay [8] was “inactive” throughout. Besides, the Potency in assay [6] was 23.7 µM (active).

As for `O=c1oc2ccccc2c(O)c1Cc1c(O)c2ccccc2oc1=O`, the Potency result in [1], in [2] and in assay [6] was “inactive” throughout. For the same compound, the Potency in assay [4] is 7.5 µM (active).

On to `O=C(CCl)C(Cl)Cl`, for which the Potency is 8.71 µM (active) in [1] and 61.7 µM (active) in [5]. Also, in [2], the Potency entry is “inactive”.

Consider `CC(C)CCCCCOC(=O)c1ccccc1C(=O)OCCCCCC(C)C`, for which the Potency result in assay [1], in [7], in [8], in assay [10], in [3] and in assay [4] was “inactive” throughout. Moreover, the Potency entry in [5], in assay [6] and in [9] was “inactive” throughout.

For `COC(=O)N(C(=O)N1CO[C@@]2(C(=O)OC)Cc3cc(Cl)ccc3C2=N1)c1ccc(OC(F)(F)F)cc1`, the Potency result in [1], in assay [2], in assay [5] and in assay [6] was “inactive” in each case.

For the compound `CC1(C)[C@H](C(=O)O[C@H](C#N)c2cccc(Oc3ccccc3)c2)[C@@H]1/C=C(\Cl)C(F)(F)F`, the Potency result in assay [1], in assay [2], in assay [10], in assay [3], in assay [4] and in assay [5] was “inactive” in each case. In addition, the Potency result in [6] is “inactive”.

In the case of `Clc1ccc(CSC(Cn2ccnc2)c2ccc(Cl)cc2Cl)cc1` (stereo not given), the Potency entry in assay [1], in [7] and in assay [8] was “inactive” throughout. The Potency in assay [5] and in assay [6] was 29.8 µM (active) in each case.

With `Cc1ccc(OP(=O)(Oc2ccccc2)Oc2ccccc2)cc1`, the Potency result in assay [1], in assay [7], in assay [8], in [3], in assay [5] and in [6] was “inactive” each time. In addition, in [9], the Potency entry was “inactive”.

Regarding `CCc1nn(C)c(C(=O)NCc2ccc(C(C)(C)C)cc2)c1Cl`, the Potency in [1] was 61.1 µM (active); in [5], 24.3 µM (active); in assay [6] it was 54.9 µM (active).

Consider `COP(=S)(OC)Oc1cc(Cl)c(Br)cc1Cl`, for which the Potency result in assay [1], in [8], in assay [6] and in [9] was “inactive” each time. The Potency in assay [10] was 43.6 µM (active); in assay [3], 34.7 µM (active).

Consider `O=[N+]([O-])c1cc(C(F)(F)F)c(Cl)c([N+](=O)[O-])c1Cl`, for which the Potency is 3.06 µM (active) in [1]; 54.5 µM (active) in assay [7]; 2.45 µM (active) in assay [3]; 1.72 µM (active) in [5]; 2.19 µM (active) in [6].

`C[C@@H]1O[C@@H](O[C@@H]2C=C3CC[C@@H]4[C@H](CC[C@]5(C)[C@@H](c6ccc(=O)oc6)CC[C@]45O)[C@@]3(C)CC2)[C@H](O)[C@H](O)[C@H]1O`: the Potency result in assay [1] and in [7] was “inactive” in each case. In addition, the values for the Potency in assay [3], in [5] and in assay [6] were 0.0119 µM (active), 0.0211 µM (active) and 0.006 µM (active), respectively.

`CC(C)CC(C)Nc1ccc(Nc2ccccc2)cc1` (stereo not given): the Potency is 47.7 µM (active) in assay [1], 67.4 µM (active) in [7] and 54 µM (active) in [6].

On to `CC(C)(C)c1ccc(CSc2cnn(C(C)(C)C)c(=O)c2Cl)cc1`, for which the Potency result in assay [1], in [7] and in assay [9] was “inactive” throughout. Also, the Potency in [5] is 24.3 µM (active).

With `O=c1[nH]c2ccccc2n1CCCN1CCC(n2c(=O)[nH]c3cc(Cl)ccc32)CC1`, the Potency entry in assay [1], in assay [3], in assay [4], in [5], in assay [6] and in assay [9] was “inactive” throughout.

The record behind these values is PubChem BioAssay (Tox21).
